Among the data in PubChem BioAssay (NCATS) are Potency, max response and outcome values, retold here.

“And” between values parts separate entries of the source, which are not always exact repeats. Equal entries are not always repeated. Results filed as inconclusive are left out. The source holds several records for some structures; these can differ, active in one and inactive in another. Values without a mark were called inactive. The source made the active and inactive calls. Calls follow the shape of the dose curve; as a rule, active = well fitted inhibition curve with a large enough effect; inconclusive = small, poorly fitted or top-dose-only effect; inactive = flat fitted curve, though single readings scatter.

For one assay, the system named is ICS. In words: qHTS profiling for inhibitors of Plasmodium falciparum proliferation (AID 504749). Also: potency is read from the fitted curve at half-maximal effect. The note with it: P. falciparum in erythrocytes, SYBR Green DNA, 72 h; series mostly up to 28.7 µM. In outline: (§1)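 Infected RBCs, 0.3% parasitemia/2.5% Hct final; cpd 72 h, 37 C, 5% CO2; lysis buffer with saponin/triton/SYBR Green I, o/n RT dark; FI 485/535; norm. to artemisinin (0.29 uM) and DMSO.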

The next assay has as its system JCK. Described as above. Particulars: P. falciparum in erythrocytes, SYBR Green DNA, 72 h; series mostly up to 28.7 µM. The method, boiled down: as §1
The subject of the next assay is N140. Described as above. The note with it: P. falciparum in erythrocytes, SYBR Green DNA, 72 h; series mostly up to 28.7 µM. The method, boiled down: as §1
In another assay the test system is P93_24. The description is as above. The note with it: P. falciparum in erythrocytes, SYBR Green DNA, 72 h; series mostly up to 28.7 µM. In outline: as §1
The test system of a further assay is P94_40. The assay is described as above. Particulars: P. falciparum in erythrocytes, SYBR Green DNA, 72 h; series mostly up to 28.7 µM. The method, boiled down:
as §1

A further assay concerns PAD. Described as above. The note with it: P. falciparum in erythrocytes, SYBR Green DNA, 72 h; series mostly up to 28.7 µM. In outline:
as §1

The next assay deals with PC15. The description is as above. The note with it: P. falciparum in erythrocytes, SYBR Green DNA, 72 h; series mostly up to 28.7 µM. The method, boiled down:
as §1

The subject of a further assay is PC26. The assay is described as above. The note with it: P. falciparum in erythrocytes, SYBR Green DNA, 72 h; series mostly up to 28.7 µM. In outline: as §1
Another assay deals with PC49. The assay is described as above. Particulars: P. falciparum in erythrocytes, SYBR Green DNA, 72 h; series mostly up to 28.7 µM. The method, boiled down:
as §1

The test system of a further assay is SC27B. The description is as above. Particulars: P. falciparum in erythrocytes, SYBR Green DNA, 72 h; series mostly up to 28.7 µM. The method, boiled down: as §1
Another assay has as its system TAB109. The description is as above. The note with it: P. falciparum in erythrocytes, SYBR Green DNA, 72 h; series mostly up to 28.7 µM. In outline: as §1
The test system of a further assay is TAB113. Described as above. The note with it: P. falciparum in erythrocytes, SYBR Green DNA, 72 h; series mostly up to 28.7 µM. In outline:
as §1

For another assay, the system named is TAB165. The assay is described as above. The note with it: P. falciparum in erythrocytes, SYBR Green DNA, 72 h; series mostly up to 28.7 µM. In outline: as §1
A further assay deals with W2. Described as above. Particulars: P. falciparum in erythrocytes, SYBR Green DNA, 72 h; series mostly up to 28.7 µM. The method, boiled down:
as §1

Assay [1] deals with CRL-7250. In words: Cytotoxic Profiling of Annotated Libraries Using Quantitative High-Throughput Screening (AID 1296008). Also: potency is read from the fitted curve at half-maximal effect. As to max response: % is scaled to controls: 0 for no effect and ±100 for the full control effect. The note with it: Five cell lines viability, CellTiter-Glo ATP luminescence, 48-72 h; max response: active compounds read low. In outline: (§2)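 Cytotoxicity was measured as CellTiter-Glo ATP luminescence, read after 10 min at room temperature. Compound treatment of the cells lasted 48 or 72 hr at 37 degrees Celsius in a qHTS format.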
For orientation: ATP-based viability assays read luminescence as a measure of living cells.

The test system of a further assay is HEK293. The assay is described as above. The note with it: Five cell lines viability, CellTiter-Glo ATP luminescence, 48-72 h; max response: active compounds read low. The method, boiled down: as §2
The next assay relates to HaCat. The description is as above. Particulars: Five cell lines viability, CellTiter-Glo ATP luminescence, 48-72 h; max response: active compounds read low. The method, boiled down: as §2
A further assay deals with KB-3-1. The description is as above. Particulars: Five cell lines viability, CellTiter-Glo ATP luminescence, 48-72 h; max response: active compounds read low. The method, boiled down:
as §2

For the next assay, the system named is NIH3T3. The description is as above. The note with it: Five cell lines viability, CellTiter-Glo ATP luminescence, 48-72 h; max response: active compounds read low. The method, boiled down: as §2
For assay [2], the system named is CRL-7250. In words: qHTS assay to identify novel small-molecules to repurpose for Merkel cell carcinoma treatment (AID 1296009). The note with it: MCC and control cell lines, CellTiter-Glo viability, 72 h; series mostly up to 44.8 µM. In outline: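 72 hr, 37 degree celsius; NPC 8-pt / MIPE 11-pt dose response; compound pinned in DMSO; CellTiter-Glo, 10 min RT, luminescence; normalized to no-cell and DMSO controls.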
(In general: In qHTS, concentration-response curves come from the screen itself.)
Also: nearly all actives have a fitted effect of over 60% in size.

Take `Oc1cccc2cccnc12`: the Potency result in the assay with ICS, in the assay on JCK, in the assay with N140, in the assay with P93_24, in the assay on P94_40 and in the assay on PAD was “inactive” in each case. Also, the Potency result with PC15, with PC26, in the assay on PC49, in the assay with SC27B, with TAB109 and with TAB113 was “inactive” in each case. The Potency entry in the assay on TAB165 and in the assay on W2 was “inactive” each time. The max response in the assay on CRL-7250 [1] was 3.76%; in the assay on HEK293 it was -0.236%; in the assay on HaCat, 4.28%; in the assay on KB-3-1, 22% and 11.8% and -4.11%; with NIH3T3, 4.09%. The Potency in the assay with HEK293 was 13.7 µM (active); in the assay with NIH3T3, 19.3 µM (active).

As for `CN(C)[C@@H]1C(=O)C(C(N)=O)=C(O)[C@@]2(O)C(=O)C3=C(O)c4c(O)cccc4[C@@](C)(O)[C@H]3C[C@@H]12`, the max response in the assay on CRL-7250 [1] is -3.81%; in the assay with HaCat, -13.2% and 4.81%; with KB-3-1 it was -1.95% and 4.68%; in the assay with NIH3T3, -3.21% and -4.63%. The result in the assay with CRL-7250 [1] and in the assay with CRL-7250 [2] was inactive.

Take `CC(C)(C)NCC(O)c1cc(Cl)c(N)c(Cl)c1` (stereo unspecified): the Potency is 11.2 µM (active) in the assay on ICS; 8.91 µM (active) in the assay on N140; 7.94 µM (active) in the assay on P94_40; 7.94 µM (active) with PAD; 6.75 µM (active) with W2. The call in the assay with CRL-7250 [1], with NIH3T3 and with CRL-7250 [2] was inactive. Besides, the max response was -10.9% in the assay with HEK293, -3.36% with HaCat and -14.9% in the assay with KB-3-1.

Turning to `Oc1ccc(Cl)cc1Cc1ccccc1`, the Potency in the assay with ICS was 2 µM (active); with N140, 7.94 µM (active); in the assay with P94_40, 12.6 µM (active); with PAD it was 11.2 µM (active); in the assay with PC26 it was 15.1 µM (active); with SC27B it was 10 µM (active). The Potency is 6.31 µM (active) in the assay on TAB165, 4.78 µM (active) in the assay with W2 and 19.5 µM (active) in the assay with HEK293. Further, the max response was -21.4% in the assay on CRL-7250 [1]; -23% with HEK293; -19.2% in the assay with HaCat; -1.59% and -11.5% with KB-3-1; -10.2% in the assay on NIH3T3.

Consider `CN1C(=S)CN=C(c2ccccc2)c2cc(Cl)ccc21`, for which the Potency entry in the assay with ICS, in the assay on JCK, in the assay on N140, in the assay with P93_24, with P94_40 and in the assay on PAD was “inactive” throughout. Also, the Potency entry in the assay with PC15, in the assay on PC26, in the assay with PC49, in the assay with SC27B, in the assay on TAB109 and in the assay on TAB113 was “inactive” in each case. For the same compound, the Potency entry in the assay on TAB165 and in the assay with W2 was “inactive” each time. For the same compound, the outcome in the assay on CRL-7250 [1], in the assay with HaCat, with NIH3T3 and in the assay with CRL-7250 [2] was inactive. Besides, the max response is -23.9% with HEK293 and 4.4% in the assay on KB-3-1.

On to `CNCC(O)c1ccc(O)cc1` (stereo unspecified), for which the max response with CRL-7250 [1] is -6.88%; in the assay on HEK293, -14.1% and 1.65%; in the assay with KB-3-1, 12.6%; in the assay on NIH3T3, -18%. The outcome in the assay with HaCat, in the assay on KB-3-1 and with NIH3T3 was inactive.

In the case of `COc1ccc(C(CN(C)C)C2(O)CCCCC2)cc1` (stereo unspecified), the Potency entry in the assay with ICS, in the assay on JCK, in the assay with P93_24, in the assay on P94_40, with PAD and in the assay with PC15 was “inactive” in each case. Further, the Potency entry in the assay on PC49, with SC27B, with TAB109, in the assay on TAB113 and in the assay with TAB165 was “inactive” in each case. Also, in the assay on W2, the Potency is 1.9 µM (active). Besides, the max response in the assay on CRL-7250 [1] was -3.43% and 1.19%; in the assay on HEK293 it was 1.04%; in the assay on HaCat, 1.09% and -4.23%; in the assay with KB-3-1, 2.29% and -2.64%; in the assay on NIH3T3, 2.42%. For the same compound, the call with HEK293 and in the assay on NIH3T3 was inactive.

For the compound `CC[N+](CC)(CC)CC`, the Potency entry in the assay with ICS, in the assay on JCK, with N140, with P93_24, with P94_40 and with PAD was “inactive” each time. The Potency result in the assay on PC15, in the assay with PC49, in the assay on SC27B, with TAB109, in the assay with TAB113 and in the assay on TAB165 was “inactive” in each case. In addition, the Potency result in the assay on W2 was “inactive”. Also, the outcome in the assay on CRL-7250 [1], in the assay on NIH3T3 and in the assay with CRL-7250 [2] was inactive. Further, the max response in the assay on HEK293 is -5.65%; in the assay with HaCat, -5.59%; with KB-3-1, -7.23%.

Take `COc1ccc(Cc2nccc3cc(OC)c(OC)cc23)cc1OC`: the Potency with CRL-7250 [1] was 5.31 µM (active). The max response in the assay on CRL-7250 [1] is 2.23%; in the assay on HaCat it was -4.38% and -16.7%; in the assay with KB-3-1, -20.5% and -0.283%; in the assay on NIH3T3, -6.53%.

As for `CC(C)NCC(O)c1ccccc1Cl` (stereo unspecified), the Potency in the assay on ICS was 4.47 µM (active); with N140, 7.08 µM (active); with P93_24 it was 12.6 µM (active); in the assay on P94_40 it was 3.98 µM (active); with PAD it was 7.94 µM (active); in the assay with PC15, 11.2 µM (active). In addition, the Potency in the assay with SC27B is 10 µM (active); in the assay on TAB109, 4.47 µM (active); in the assay with TAB113 it was 12.6 µM (active); in the assay on W2, 3.38 µM (active). In addition, the result in the assay on CRL-7250 [1], in the assay on HEK293 and in the assay with CRL-7250 [2] was inactive. For the same compound, the max response with HaCat was -6.64%; in the assay on KB-3-1, -12%; in the assay on NIH3T3, -1.73%.

Turning to `O=C(O)c1ccc2[nH]cc(CCCCN3CC=C(c4ccccc4)CC3)c2c1`, the Potency entry with ICS, with JCK, with N140, in the assay on P93_24, with P94_40 and in the assay on PAD was “inactive” each time. In addition, the Potency entry with PC15, in the assay on PC26, with PC49, in the assay with SC27B, in the assay with TAB109 and in the assay on TAB113 was “inactive” in each case. Besides, in the assay on TAB165, the Potency result was “inactive”. Also, the max response with CRL-7250 [1] is -7.24%; in the assay on HEK293, -0.718%; with KB-3-1 it was -2.41%. The result in the assay with HaCat and in the assay with NIH3T3 was inactive.

Turning to `NN=C(N)N`, the Potency entry in the assay with ICS, in the assay with JCK, with N140, with P93_24, in the assay with P94_40 and in the assay with PAD was “inactive” each time. Also, the Potency result in the assay with PC15, with PC26, in the assay on PC49, with SC27B, in the assay on TAB109 and in the assay on TAB113 was “inactive” each time. Further, the Potency entry in the assay with TAB165 and with W2 was “inactive” throughout. Also, the call with CRL-7250 [1] and in the assay on CRL-7250 [2] was inactive. The max response is -4.43% in the assay with HEK293, -1.38% with HaCat, 8.75% in the assay on KB-3-1 and -4.47% in the assay on NIH3T3.
